Molecules are shown by their SMILES. Screen size: about 290,000 compounds; about 3,000 (1%) were called active. The list comes from a sample in which actives are over-represented; it also holds similar structures and randomly drawn compounds. Values without a mark were called inactive. Cut-off read from the data, not from the text of the source: active = inhibition mostly above about 36% (no sharp cut-off); inactive = mostly below about 34%.

This assay in a line: NOD1 signaling inhibitors, primary screen, cell-based, luminescence, uHTS (AID 1578).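 Note: HEK-293T reporter cells stimulated with the NOD1 agonist gamma-tri-DAP.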 As to conditions: NOD1-driven NF-kB luciferase reporter cells, at 4 µM, active compounds read high.
Consider `c1ccc(OCc2nc3ccccc3s2)cc1`, for which the inhibition is -39.1%.
In the case of `Cc1cccc(C)c1NC(=S)NCCc1ccc(O)c(O)c1` it was -28.1%; in that of `CC1CCN(c2ncnc3c2cnn3-c2ccccc2)CC1`, -77.4%.
The same measure for `O=C(N/N=C/c1ccccn1)c1ccc(N/N=C/c2ccccn2)cc1`: -58.4%.
The same measure for `COc1ccc(Oc2ccc(N/C=C3\CCCC3=O)cc2)cc1`: -29.4%.
Take `Cc1nn(C)cc1/C=C/C(=O)c1ccccc1`: the inhibition is -44.5%.
In the case of `Cc1ccc(S(=O)(=O)c2nc(S(=O)(=O)c3ccccc3)sc2N2CCN(CCO)CC2)cc1` it was 18%; in that of `CCc1cc2c3c(c1)C(C)CC(C)(C)N3C(=O)C2=O` (stereo not given), -3.6%.
As for `O=[N+]([O-])c1cc2c(cc1/C=N/Nc1nc(Nc3ccccc3)nc(N3CCCCC3)n1)OCO2`, the inhibition was -23%.
In the case of `CC(=O)N/C(=C/c1ccc([N+](=O)[O-])cc1)C(=O)O`, the inhibition is -71.3%.
The same measure for `O=C(N/N=C\c1cccc([N+](=O)[O-])c1O)C1COc2ccccc2O1` (stereo not given): -14.4%; for `COC(=O)c1cccc(NC(=O)NC(=O)c2ccccc2Cl)c1`: 30% (active).
In the case of `CCOc1cc(N2CCOCC2)c(OCC)cc1NC(=O)c1nc2nccc(C)n2n1` it was -8.4%; in that of `Fc1ccc(-c2nc3nc4ccccc4nc3n2Cc2ccco2)cc1`, -13.7%.
The same measure for `Cc1cc(C)cc(OCC(=O)Nc2ccncc2)c1`: 30.1%; for `Cc1ccc(C2=NNC3(CCOC(C)(C)C3)S2)cc1` (stereo not given): 74.5% (active); for `COc1ccc(C(=O)NCS(=O)(=O)c2ccc(C)cc2)cc1`: 7.7%.
Take `COc1ccc(C(=O)Nc2nnc(Cc3ccccc3)s2)c(OC)c1`: the inhibition was -43.9%.
In the case of `COc1ccc2sc3ccccc3c(=O)c2c1` it was -32.1%; in that of `Oc1ccc2ccccc2c1N=Nc1nccs1`, 106% (active); in that of `COc1cc(/C=N/c2oc(-c3ccccc3)cc2C#N)ccc1O`, -15.3%.
In the case of `CCCc1cc(=O)n2[nH]c(NC(=O)c3ccco3)nc2n1` it was 1.1%; in that of `COc1ccc(-n2c(Cc3cccn3C)nnc2SCC(=O)Nc2ccc(C)c(Cl)c2)cc1`, 75.8% (active); in that of `COc1ccc2sc(NC(=O)CC(C)C)nc2c1`, -66.7%.
In the case of `COc1cccc(/C=C(/C#N)c2ccc(Cl)cc2)c1OCc1cccc(C(=O)O)c1` it was 14.4%; in that of `O=C(Cc1ccc(Cl)cc1)Nc1ccccc1Sc1ccccc1`, -16.9%; in that of `CSc1nc(C)cc(OCCNS(=O)(=O)c2cc(C)ccc2C)n1`, -15%.
For `O=C(NCCOc1ccccc1)C1CCC(=O)N(CCCN2CCOCC2)C1` (stereo not given), the inhibition is -28.6%.
The same measure for `CC(Cl)C(=O)Nc1ncc(C(F)(F)F)cc1Cl` (stereo not given): -12%.
In the case of `CCOc1ccc(-c2c(C(=O)N/N=C/c3ccco3)nnn2-c2nonc2N)cc1` it was -7.1%; in that of `Cc1nc(N/N=C/c2ccccn2)sc1C`, 91% (active); in that of `COc1cc(C2c3[nH]c4ccccc4c3C[C@@H]3C(=O)N(Cc4ccco4)CC(=O)N23)cc(OC)c1OC` (stereo not given in full), -4.3%.
The same measure for `Cc1nnc(NC(=O)c2c(-c3ccccc3)noc2C)s1`: -0.4%; for `CN1CCN(C(=O)N2CCNC2=O)CC1`: -22%; for `Cc1nnc(SCc2cn3ccsc3n2)n(N)c1=O`: 8.4%.
On to `COc1cc(/C=C(\C#N)C(=O)NC2CCCCC2C)ccc1OS(=O)(=O)c1ccc(C)cc1` (stereo not given), for which the inhibition was 75.9% (active).
The same measure for `O=C(O)c1ccc2c(=O)n3c(nc2c1)/C(=C/c1ccc(C(F)(F)F)cc1)CC3`: 1.9%; for `Brc1ccc(-c2ccc(/C=N/Nc3nncc(-c4ccccc4)n3)o2)cc1`: -106%; for `CC1CCN(CC(=O)n2c3c(c4ccccc42)CCCC3)CC1`: 7.8%.
In the case of `COc1ccc(S(=O)(=O)Nc2c(NC3CCCCC3)c3ccccc3oc2=O)cc1OC` it was -7.5%; in that of `COc1ccc(CN(C)S(=O)(=O)c2nnc(NC(=O)c3cccc(OC)c3)s2)cc1`, 7.1%; in that of `CCOC(=O)c1cnn(-c2nc3sc4c(c3c(=O)[nH]2)CCCC4)c1N`, 63.7% (active).
Regarding `C/C(=N\N=c1/sc2ccccc2n1C)c1ccccn1`, the inhibition is -61.2%.
The same measure for `COc1ccccc1NS(=O)(=O)c1cc(NC(=O)c2cc(=O)[nH]c3ccccc23)ccc1N1CCOCC1`: 0.5%; for `CC(CN1C(C)CCCC1C)OC(=O)c1ccc(Cl)cc1Cl` (stereo not given): -14.9%; for `O=C(c1ccc(Cl)cc1)N1CCCCC(Sc2nnc(-c3ccc4c(c3)OCO4)o2)C1=O` (stereo not given): 57.8% (active).
On to `Cc1ccc(/C=N/N2CCN(C3c4ccccc4-c4ccccc43)CC2)s1`, for which the inhibition was 0.2%.
The same measure for `CC(C)(C)c1nnc(N/N=C/c2cc(Br)ccc2O)n(N)c1=O`: 68.7% (active).
Turning to `COc1ccc(N2CC(C(=O)Nc3nnc(SCc4cccnc4)s3)CC2=O)cc1` (stereo not given), the inhibition is -15.4%.
Regarding `CS(=O)(=O)c1ccc(C(=O)NCCN2C(=O)S/C(=C\c3cccnc3)C2=O)cc1[N+](=O)[O-]`, the inhibition was 93.4% (active).
The same measure for `COc1cccc2cc(C(=O)NCc3ccc(Cl)cc3)c(=N)oc12`: 85.8% (active); for `Cc1cccc(OCc2nnc(SCc3nc4ccccc4c(=O)[nH]3)o2)c1`: -16.2%.
In the case of `O=C(NCC1CCCO1)c1cc2ccccc2nc1Cl` (stereo not given), the inhibition is -20.2%.
In the case of `CCOc1cc(/C=N/NC(=O)C(=O)NCc2ccc3c(c2)OCO3)ccc1OCC(=O)N1CCOCC1` it was -4.3%.
In the case of `CCc1c(C)nc2ncnn2c1NCCc1ccc(OC)cc1` it was 53.3%.
In the case of `CNC(=O)COC(=O)c1ccccc1Nc1ccccc1` it was -60.3%; in that of `CN(C)CCNC(=O)/C(=C/c1ccc(-c2ccc(Cl)cc2)o1)NC(=O)c1ccccc1`, -19.3%.
On to `CC(C)N(c1ccccc1)c1ccc(NC(=O)CCl)cc1`, for which the inhibition is 95.4% (active).
The same measure for `Cc1cc(C(=O)N2CCN(Cc3ccccc3)CC2)ccc1[N+](=O)[O-]`: 0.5%; for `c1ccc(-n2c(SCC3CCCCO3)nnc2-c2cnccn2)cc1` (stereo not given): 11.8%.
In the case of `CCn1cc(CN2CCc3c([nH]c4ccccc34)C2c2ccc(F)c(OC)c2)c(C)n1` (stereo not given) it was -23.6%.
`CC(C)(C)OC(=O)Nc1ncnc2c1ncn2C1OC(CO)C2OC(C)(C)OC21` (stereo not given): the inhibition is 1.4%.
In the case of `COc1ccc(C#Cc2ccc3c(=O)c4ccccc4n(C)c3c2)cc1` it was 25.7%; in that of `Cc1nc([N+](=O)[O-])c(Br)n1CC(=O)c1ccccc1`, 28.9%.
`CCN(CC(=O)Nc1ccc(NC(C)=O)cc1)C(=O)C1COc2ccccc2O1` (stereo not given): the inhibition was -17.6%.
In the case of `O=C(Cn1ncc(Cl)c(Cl)c1=O)N1CCN(S(=O)(=O)c2ccc3ccccc3c2)CC1` it was 48.9%; in that of `COc1ccc(CNc2ncnc3cc(OC)c(OC)cc23)cc1OC`, -17%; in that of `Cc1nnc(SCCn2c(N3CCCC(C)C3)nc3c2c(=O)[nH]c(=O)n3C)s1` (stereo not given), -9.1%.
In the case of `COc1cccc(C(C)NC(=S)NCc2ccc(F)cc2)c1` (stereo not given) it was 20.3%; in that of `COc1ccc(C2/C(=C(/O)c3ccccc3)C(=O)C(=O)N2C)cc1` (stereo not given), -38.6%.
For `O=C1c2[nH]nc(-c3ccccc3O)c2C(c2ccccc2)N1Cc1ccco1` (stereo not given), the inhibition was -0.4%.
For the molecule `CCCCn1c(-c2csc3ccccc23)n[nH]c1=S`, the inhibition is 5.2%.
In the case of `O=C(CCl)Nc1ccc(N2CCCCCC2)cc1` it was 65.3% (active); in that of `COc1cccc(-c2nc(-c3ccccc3)no2)c1`, -49.3%.
In the case of `CC(=O)N1[C@H](C)C=C[C@]1(Cc1ccccc1)C(=O)NCc1cc(F)cc(C(F)(F)F)c1` it was 5.4%; in that of `Cc1cc(C)c(NC(=O)COC(=O)c2cc([N+](=O)[O-])ccc2N2CCOCC2)c(C)c1`, -25.6%; in that of `NC(=O)CSc1nc2ccccc2c(=O)n1Cc1ccccc1`, -16%.
On to `CCCNC(=O)c1ccc(-c2nc3ccccc3s2)s1`, for which the inhibition was -50.1%.
In the case of `Cc1nn(-c2ccccc2)c2c1C(c1ccc(O)c(O)c1)N1C(=N2)C(Nc2ccccc2)=Nc2ccccc21` (stereo not given) it was -2.4%; in that of `O=C(Nc1ccc([N+](=O)[O-])cc1)c1nc[nH]c1C(=O)NC1CCCCC1`, 80.7% (active).
The same measure for `c1csc(-c2ccc(N3CCOCC3)nn2)c1`: -11.8%.
As to `CCOC(=O)C(=Cc1ccc(F)cc1)C(=O)OCC`, the inhibition was 31.2%.
In the case of `CN(C)c1nc(C=C(C#N)C#N)c(Cl)n1-c1ccc(F)cc1` it was 80.7% (active); in that of `COc1cc(/C=N/Nc2snc(SC)c2C#N)ccc1O`, 63.7%.
Turning to `CCNS(=O)(=O)c1ccc(CCC(=O)Nc2cc(Cl)ccc2Oc2ccccc2)cc1`, the inhibition was 34%.
In the case of `CC(=O)Nc1ccc(-c2csc(-c3cccnc3)n2)cc1` it was -31.8%; in that of `O=C(O)/C=C/c1ccc([N+](=O)[O-])o1`, -17.7%; in that of `O=S1(=O)CCOCCCN1Cc1cccc(C(F)(F)F)c1`, 56.8% (active).
The same measure for `CCCC(=O)C1=C(O)C(C(=O)OC)C(C)(C)CC1=Nc1ccccc1` (stereo not given): -9.6%; for `O=C(Nc1ccccc1Cl)c1ccc2ccccc2c1`: -11.1%.
In the case of `Cc1nc(SCc2ccc(O)c([N+](=O)[O-])c2)c([N+](=O)[O-])[nH]1` it was -13.5%.
On to `Cc1cc(O)c(C(=O)/C=C/c2ccc(C(C)C)cc2)c(=O)o1`, for which the inhibition was 5.9%.
Turning to `CCC(=O)NNC(=O)CCC(=O)Nc1ccc(C)cc1C`, the inhibition is -21.4%.
In the case of `Cc1nn(Cc2ccccc2)c(C)c1/C=N/NC(=O)c1cccnc1` it was 25.8%; in that of `CCOc1ccc(S(=O)(=O)Nc2cc(C)ccn2)c2ccccc12`, 5.2%.

These data come from PubChem BioAssay AID1578 (Sanford-Burnham Center for Chemical Genomics, 2009).
